This is an account of results in PubChem BioAssay (NCATS).

Assay [1] in a line: qHTS of pediatric cancer cell lines to identify multiple opportunities for drug repurposing: Primary screen for BT-12 cells (AID 1347101). Also: nearly all actives have a fitted effect of over 25% in size. Also: potency is read from the fitted curve at half-maximal effect. Put shortly:
(§1)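 Cells (500-1,000/well) rested 5 h, then received compounds for 48 h; metabolically active cells were measured by CellTiter-Glo luminescence. Final concentrations spanned up to 46 µM (MIPE, 11-point) or 0.59 nM-46 µM (NPC, 8-point) in primary screens, 11-point in follow-ups.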
On the technique in general: qHTS replaces the single test concentration by a dilution series.

Assay [2] in a line: qHTS of pediatric cancer cell lines to identify multiple opportunities for drug repurposing: Primary screen for Rh18 cells (AID 1347102). Also: nearly all actives have a fitted effect of over 65% in size. The method in brief: (§2)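 Cells (500-1,000/well) in growth media were settled 5 h at 37 degrees C, then given compounds for 48 h. Viability was read as CellTiter-Glo luminescence. Primary runs used MIPE at 11 points (0.78 nM-46 µM) and NPC at 8 points (0.59 nM-46 µM); follow-ups used 11 points.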

Assay [3] can be described thus: qHTS of pediatric cancer cell lines to identify multiple opportunities for drug repurposing: Primary screen for MG 63 (6-TG R) cells (AID 1347105). Also: nearly all actives have a fitted effect of over 50% in size. Also: potency is read from the fitted curve at half-maximal effect. Put shortly:
(§3)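 Viability was measured as metabolically active cells after 48 hours of treatment, read by CellTiter-Glo luminescence. Compounds were tested at multiple final concentrations, giving concentration-response curves.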

Assay [4] is described as follows: qHTS of pediatric cancer cell lines to identify multiple opportunities for drug repurposing: Primary screen for control Hh wild type fibroblast cells (AID 1347106). Also: nearly all actives have a fitted effect of over 55% in size. Also: potency is read from the fitted curve at half-maximal effect. Put shortly: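 Viability after 48 h compound treatment at 37C, 500-1,000 cells/well, read as ATP luminescence with CellTiter-Glo. Primary screens used 11-point (MIPE, 0.78 nM-46 µM) or 8-point (NPC, 0.59 nM-46 µM) final concentrations; follow-up screens used 11-point dilutions.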

The nature of assay [5]: qHTS of pediatric cancer cell lines to identify multiple opportunities for drug repurposing: Primary screen for Rh30 cells (AID 1347107). Also: nearly all actives have a fitted effect of over 75% in size. Also: potency is read from the fitted curve at half-maximal effect. The method in brief:
as §2

The nature of assay [6]: qHTS of pediatric cancer cell lines to identify multiple opportunities for drug repurposing: Primary screen for Rh41 cells (AID 1347108). Also: nearly all actives have a fitted effect of over 70% in size. Also: potency is read from the fitted curve at half-maximal effect. The method in brief: as §3
A short description of assay [7]: qHTS of pediatric cancer cell lines to identify multiple opportunities for drug repurposing: Confirmatory screen for NB1643 cells (AID 1347109). Also: nearly all actives have a fitted effect of over 45% in size. The method in brief: as §2
A short description of assay [8]: qHTS of pediatric cancer cell lines to identify multiple opportunities for drug repurposing: Confirmatory screen for A673 cells (AID 1347110).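 Also: cells exposed to compound for 48 h before the viability read; nearly all actives have a fitted effect of over 65% in size.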 Also: potency is read from the fitted curve at half-maximal effect. Put shortly:
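Forty-eight-hour viability assay. Follow-up compounds ran at 11-point dilutions; positive control bortezomib at 2.3 uM final, neutral control DMSO.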

The nature of assay [9]: qHTS of pediatric cancer cell lines to identify multiple opportunities for drug repurposing: Confirmatory screen for SK-N-MC cells (AID 1347111).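 Also: potency is read from the fitted curve at half-maximal effect; cells exposed to compound for 48 h before the readout; nearly all actives have a fitted effect of over 70% in size.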 The method in brief: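 Metabolically active cells were quantified by ATP-dependent luminescence (CellTiter-Glo, 15 min at room temperature) following 48 h treatment. Cells had been plated at 500-1,000 per well and settled for 5 h beforehand.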

A short description of assay [10]: qHTS of pediatric cancer cell lines to identify multiple opportunities for drug repurposing: Confirmatory screen for BT-12 cells (AID 1347112). Also: nearly all actives have a fitted effect of over 55% in size. Put shortly:
as §2

Assay [11] is described as follows: qHTS of pediatric cancer cell lines to identify multiple opportunities for drug repurposing: Confirmatory screen for LAN-5 cells (AID 1347113). Also: nearly all actives have a fitted effect of over 65% in size. The method in brief: as §2
A short description of assay [12]: qHTS of pediatric cancer cell lines to identify multiple opportunities for drug repurposing: Confirmatory screen for DAOY cells (AID 1347114). Also: nearly all actives have a fitted effect of over 65% in size. Put shortly:
(§4)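 Viability measured as metabolically active cells via CellTiter-Glo luminescence following 48 hours of compound exposure, 11-point dilutions in confirmatory testing. 500-1,000 cells/well plated 5 hours before dosing; controls were DMSO and 2.3 µM bortezomib.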

Assay [13] can be described thus: qHTS of pediatric cancer cell lines to identify multiple opportunities for drug repurposing: Confirmatory screen for SJ-GBM2 cells (AID 1347116). Also: nearly all actives have a fitted effect of over 60% in size. The method in brief: as §4
Assay [14] in a line: qHTS of pediatric cancer cell lines to identify multiple opportunities for drug repurposing: Confirmatory screen for BT-37 cells (AID 1347117). Also: nearly all actives have a fitted effect of over 55% in size. The method in brief:
as §2

Assay [15] is described as follows: qHTS of pediatric cancer cell lines to identify multiple opportunities for drug repurposing: Confirmatory screen for TC32 cells (AID 1347118). Also: potency is read from the fitted curve at half-maximal effect. The method in brief: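 Luminescent CellTiter-Glo read-out of metabolically active TC32 cells after 48 h compound exposure. Primary: MIPE 11-point, 0.78 nM–46 µM; NPC 8-point, 0.59 nM–46 µM. Confirmatory: 11-point dilutions.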

The nature of assay [16]: qHTS of pediatric cancer cell lines to identify multiple opportunities for drug repurposing: Confirmatory screen for control Hh wild type fibroblast cells (AID 1347121). Also: nearly all actives have a fitted effect of over 70% in size. Put shortly: as §2
A short description of assay [17]: qHTS of pediatric cancer cell lines to identify multiple opportunities for drug repurposing: Primary screen for RD cells (AID 1347104). Also: nearly all actives have a fitted effect of over 55% in size. Also: potency is read from the fitted curve at half-maximal effect. The method in brief:
as §3

Assay [18] in a line: qHTS of pediatric cancer cell lines to identify multiple opportunities for drug repurposing: Confirmatory screen for U-2 OS cells (AID 1347122). Also: nearly all actives have a fitted effect of over 65% in size. Also: potency is read from the fitted curve at half-maximal effect. The method in brief: as §2
Assay [19] in a line: qHTS of pediatric cancer cell lines to identify multiple opportunities for drug repurposing: Primary screen for OHS-50 cells (AID 1347103). Also: nearly all actives have a fitted effect of over 40% in size. Also: potency is read from the fitted curve at half-maximal effect. The method in brief: as §1

Records with an inconclusive call do not appear. The source made the active and inactive calls. Calls follow the shape of the dose curve; as a rule, active = well fitted curve in the direction sought with a large enough effect; inconclusive = small, poorly fitted or top-dose-only effect, or another doubt; inactive = no such curve, though single readings can be large; an effect the other way counts as inactive or inconclusive.

As to `COc1cc2c(cc1OC)CN(CCc1ccc(NC(=O)c3cc(OC)c(OC)cc3NC(=O)c3cnc4ccccc4c3)cc1)CC2`, the Potency entry in assay [1], in [2], in [3], in assay [4] and in assay [5] was “inactive” each time.

As to `O=C(O)c1ccc(-c2c[nH]c3ncc(-c4ccccc4)cc23)cc1C1CCCC1`, the Potency result in assay [1], in assay [2], in assay [4], in [5], in [6] and in [7] was “inactive” in each case. Further, the Potency entry in assay [8], in assay [10], in assay [11], in assay [12], in assay [13] and in assay [14] was “inactive” each time. Also, the Potency entry in assay [15] and in assay [16] was “inactive” each time. Also, the Potency in assay [9] is 9.27 µM (active).

`COc1ccc(-c2coc3cc(O)cc(O)c3c2=O)cc1`: the Potency entry in [1], in assay [2], in assay [17], in assay [3], in assay [4] and in assay [5] was “inactive” in each case. For the same compound, the Potency entry in [6], in [10], in assay [12], in assay [14], in assay [16] and in assay [18] was “inactive” in each case. The figures for the Potency in assay [8], in assay [9] and in assay [15] were 0.117 µM (active), 1.04 µM (active) and 1.04 µM (active), respectively.

Regarding `Cc1nc(N)sc1-c1ccnc(Nc2ccc(N3CCOCC3)cc2)n1`, the Potency in assay [1] was 24.3 µM (active); in [19], 3.85 µM (active); in assay [17], 20.9 µM (active); in [3], 5.9 µM (active); in assay [4], 16.6 µM (active).

As to `N#CC(=C(N)Sc1ccccc1N)C(C#N)=C(N)Sc1ccccc1N`, the Potency in assay [1] was 13.7 µM (active); in assay [19], 27.3 µM (active); in [17], 5.26 µM (active); in [6], 18.7 µM (active). The Potency result in assay [4] is “inactive”.

Regarding `CC(C)(C)C(=O)Oc1ccc2c(c1)nc(NC(=O)c1cccc([N+](=O)[O-])c1)n2CCCO`, the Potency entry in assay [1], in [19], in assay [17], in assay [3], in [4] and in assay [5] was “inactive” throughout.

As to `CO[C@H]1C[C@@H]2CC[C@@H](C)[C@@](O)(O2)C(=O)C(=O)N2CCCC[C@@H]2C(=O)O[C@H]([C@H](C)C[C@@H]2CC[C@H](OP(C)(C)=O)[C@H](OC)C2)CC(=O)[C@H](C)C=C(C)[C@@H](O)[C@@H](OC)C(=O)[C@H](C)C[C@H](C)C=CC=CC=C1C`, the Potency in assay [1] is 27.3 µM (active); in assay [9] it was 11.7 µM (active); in [15] it was 10.4 µM (active); in [18], 14.7 µM (active). Moreover, the Potency entry in assay [17], in assay [3], in assay [4], in assay [5], in assay [7] and in assay [16] was “inactive” in each case.

With `CCNc1cc(NC2CCC(O)CC2)nc(Nc2ccc3c(ccn3Cc3ccccc3)c2)n1` (centres undefined), the Potency in [1] is 27.3 µM (active). Besides, the Potency entry in assay [3], in assay [4] and in assay [5] was “inactive” in each case.

As to `CC(C)(C)c1ccc(C(O)CCCN2CCC(C(O)(c3ccccc3)c3ccccc3)CC2)cc1` (centres undefined), the Potency result in assay [1], in assay [19], in assay [17], in assay [3], in assay [4] and in assay [5] was “inactive” each time.

`CC/C(=C(\c1ccccc1)c1ccc(OCCN(C)C)cc1)c1ccccc1`: the Potency in assay [1] was 27.6 µM (active); in [19] it was 17.4 µM (active). Further, the Potency entry in assay [3], in [4], in assay [5] and in assay [6] was “inactive” in each case.

For `O=C1C[C@@H](c2ccc(O)cc2)Oc2cc(O)cc(O)c21`, the Potency result in assay [2], in assay [19], in assay [17], in assay [3], in [4] and in [5] was “inactive” each time.

On to `c1ccc2c(-c3cnn4cc(-c5ccc(N6CCNCC6)cc5)cnc34)ccnc2c1`, for which the results for the Potency in [1], in assay [4] and in assay [5] were 27.3 µM (active), 4.69 µM (active) and 18.7 µM (active), respectively.

With `CC1=C(/C=C/C(C)=C/C=C/C(C)=C/C(=O)Nc2ccc(O)cc2)C(C)(C)CCC1`, the Potency in assay [1] is 7.77 µM (active); in assay [19], 15.5 µM (active); in [17] it was 26.6 µM (active); in [6], 9.44 µM (active). Besides, the Potency entry in assay [4] was “inactive”.

For the compound `CC(=O)O[C@]1(C(C)=O)CC[C@@H]2[C@@H]3C[C@H](C)C4=CC(=O)CC[C@]4(C)[C@H]3CC[C@@]21C`, the Potency in assay [1] and in assay [19] was 24.3 µM (active) each time. Also, the Potency result in [4], in assay [11], in [12], in assay [16] and in assay [18] was “inactive” throughout.

With `CC(C)(C)NC(=O)Nc1cccc(Nc2ncc(F)c(NC(C)(C)CO)n2)c1`, the Potency result in assay [2], in assay [19], in assay [17], in assay [3], in assay [4] and in [5] was “inactive” throughout.

`CC=CC[C@@H](C)C(=O)[C@H]1C(=O)N[C@@H](C(C)C)C(=O)N(C)CC(=O)N(C)[C@@H](CC(C)C)C(=O)N[C@@H](C(C)C)C(=O)N(C)[C@@H](CC(C)C)C(=O)N[C@@H](C)C(=O)N[C@H](C)C(=O)N(C)[C@@H](CC(C)C)C(=O)N(C)[C@@H](CC(C)C)C(=O)N(C)[C@@H](C(C)C)C(=O)N1C`: the Potency entry in [2], in assay [17], in [3], in assay [4] and in [5] was “inactive” each time. Besides, in [19], the Potency is 24.3 µM (active).

In the case of `CCN(CC)CCOc1ccc(C(=C(Cl)c2ccccc2)c2ccccc2)cc1`, the Potency result in assay [1], in [3], in assay [5] and in [6] was “inactive” in each case.

As to `CCn1c(C(=O)N(C2CC2)C2CC2)cc2c3c(ncn3C)c(Nc3cc(C)n(C)n3)nc21`, the Potency result in assay [1], in assay [17], in assay [3] and in [4] was “inactive” each time.

Take `CCCNC(=O)NS(=O)(=O)c1ccc(Cl)cc1`: the Potency result in assay [1], in assay [19], in [17], in assay [3], in assay [4] and in [5] was “inactive” throughout. For the same compound, the Potency result in assay [6] is “inactive”.

`CC(C)n1cnc2c(NCCCCCCNC(=O)OC(C)(C)C)nc(NCCO)nc21`: the Potency result in assay [2], in assay [3] and in assay [4] was “inactive” each time. The Potency in [17] was 33.2 µM (active).

`C[N+](C)(C)CCCCCC[N+](C)(C)C`: the Potency entry in [1], in [19], in [17], in assay [3], in assay [4] and in assay [5] was “inactive” in each case. Also, the Potency result in [6] is “inactive”.

For `COc1cc(Nc2ncc(F)c(Nc3ccc4c(n3)NC(=O)C(C)(C)O4)n2)cc(OC)c1OC`, the Potency result in [1] and in assay [4] was “inactive” in each case. For the same compound, the Potency in assay [19] is 0.544 µM (active).
